From PubChem BioAssay (EPA / NIEHS)
Results filed as inconclusive are left out. Activity calls are given as the source filed them. The calls were made as follows: active = hit-call score of the fitted dose curve at least 0.9, where 1 is the maximum; inconclusive = response in the unintended direction; inactive = score below 0.9.

biological target: human Dopamine Transporter (DAT), SLC6A3 (gene 6531) (UniProt Q01959); test: NVS_TR_hDAT: NovaScreen (NVS) Transporter Assay for human Dopamine Transporter (DAT) (AID 2283374);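 also: activity means loss of bound radioligand signal relative to DMSO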
Sequence (Q01959 whole entry, looked up): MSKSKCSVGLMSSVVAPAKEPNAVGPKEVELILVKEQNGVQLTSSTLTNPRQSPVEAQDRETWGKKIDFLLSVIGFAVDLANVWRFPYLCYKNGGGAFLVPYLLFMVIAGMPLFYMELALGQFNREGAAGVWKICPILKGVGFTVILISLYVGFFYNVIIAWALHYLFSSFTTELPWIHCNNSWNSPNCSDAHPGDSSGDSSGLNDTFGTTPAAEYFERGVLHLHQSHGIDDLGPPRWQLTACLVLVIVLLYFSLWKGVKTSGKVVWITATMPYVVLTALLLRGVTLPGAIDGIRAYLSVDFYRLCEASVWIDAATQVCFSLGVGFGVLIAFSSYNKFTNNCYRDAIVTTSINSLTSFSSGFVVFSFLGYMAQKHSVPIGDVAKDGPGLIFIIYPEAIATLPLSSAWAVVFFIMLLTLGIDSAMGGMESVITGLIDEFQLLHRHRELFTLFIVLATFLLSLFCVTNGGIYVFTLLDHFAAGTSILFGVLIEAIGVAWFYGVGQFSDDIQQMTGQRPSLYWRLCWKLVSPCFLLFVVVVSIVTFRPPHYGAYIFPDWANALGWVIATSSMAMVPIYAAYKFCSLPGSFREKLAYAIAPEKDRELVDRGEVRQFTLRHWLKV
Method in brief: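 Cell-free radioligand displacement binding at human DAT, 1 h after dosing, with filtration and scintillation counting. Primary screen in duplicate at 25 uM, actives then in concentration series. Loss of bound signal versus DMSO scored.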

SMILES	AC50	outcome
c1ccc2c(c1)ccc1ncccc12	16.4 µM (active)	
CC(C)=CC1CC(C)CCO1 (centres undefined)		inactive
CCCCCCCCCCCCCCCC[N+](C)(C)CC	1.82 µM (active)	
CCCCC/C=C\C/C=C\CCCCCCCC(=O)OC		inactive
